Outcome data for 110 compounds are collected here from PubChem BioAssay AID2401 (Southern Research Specialized Biocontainment Screening …, 2010).

SMILES strings stand for the structures. About 530 (24%) of roughly 2,200 compounds were called active.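 How the source made its calls: active means inhibition above a set limit at one or more concentrations of the dose series; inactive means inhibition under that limit at every dose.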 The list is a sample of the results. Results with a measured potency or affinity are listed apart.

This test in a line: S. Typhimurium nonspecific reporter signal inhibition – Salmonella Typhimurium, GFP fluorescence, counter-screen for PhoP regulon inhibitor project, dose response (AID 2401).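 Further: S. typhimurium with Mg-insensitive nmpC-GFP reporter grown at 10 µM Mg2+; drop in reporter fluorescence reflects general culture growth inhibition.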 The following applies: 4 h; series mostly up to 150 µM. Background: The purpose of a counterscreen is to sort out artefacts and off-target activity.
As to `CCN(C(=O)COc1cc(=O)n(CC)c2ccccc12)c1cccc(Cl)c1`, the result was inactive. With `O=C(c1ccc(Oc2ccccc2)cc1)c1nc2c(n1O)CCCC2`, the compound was classed as inactive. Consider `CC(C)(C)c1cc2cccnc2n1Cc1cccc(Cl)c1`, for which the result was inactive. Regarding `Nc1ncncc1-c1ccc([N+](=O)[O-])cc1`, the outcome was inactive. For `O=C(Cn1ncc2c(=O)oc3ccccc3c21)N1CCN(c2ccccn2)CC1`, the outcome was inactive.

Take `O=C1CC(SCc2nc3ccccc3[nH]2)C(=O)N1c1ccc(Cl)cc1` (stereo not given): the compound was called inactive. The entry for `Cc1ccc(C(=O)CSC2=C(C#N)C(c3ccco3)CC(=O)N2)c(C)c1` (stereo not given) is “inactive”. The entry for `O=c1cc(-c2ccc([N+](=O)[O-])cc2)nc2cc(-c3ccc(Cl)cc3)[nH]n12` is “inactive”. To `Cc1ccc2cccc(Oc3ncnc4scc(-c5ccccc5)c34)c2n1` belongs “inactive”; to `CN1c2ccccc2C(=O)NC1c1ccc([N+](=O)[O-])s1` (stereo not given), “inactive”. `NC(CSC12CC3CC(CC(C3)C1)C2)C(=O)O` (stereo not given): the compound was called inactive.

`Cc1cc(-c2nnc(-c3ccccc3)c(-c3ccccc3)n2)c(C)o1`: the call was inactive. Consider `CCN(CC)S(=O)(=O)c1cccc(C(=O)NC(Cc2c[nH]c3ccccc23)c2nnc3n2CCC3)c1` (stereo not given), for which the result was inactive. The entry for `O=C(N/N=C/c1ccco1)c1cccc(S(=O)(=O)Nc2ccccc2Cl)c1` is “inactive”; for `CCn1c2ccccc2c2cc(/C=N/NC(=O)c3ccccc3)ccc21` it is “inactive”. For `Cc1ccc(-n2c(C)cc(/C=N/NC(N)=S)c2C)cc1`, the result was inactive.

`O=C1c2ccccc2C2=Nc3ccccc3SC(c3cccc(F)c3)C12` (stereo not given): the outcome was inactive. In the case of `CC1C(C#N)=C(N)OC2=C1C(=O)CCC2` (stereo not given), the result was inactive. As to `Cc1cccc(NC(=O)CCC(=O)OCc2ccc(Br)cc2)c1`, the result was inactive.

`Cc1ccnc2nc(C(=O)Nc3ccc4c(c3)OCO4)nn12`: the outcome was inactive. To `CN(C)c1ccc([C@@H]2[C@@H]([N+](=O)[O-])[C@H]3C=Cc4ccccc4N3[C@H]2C(=O)c2ccc(Cl)cc2)cc1` belongs “inactive”; to `COc1ccc(OC)c(/C=N/NC(=O)c2cc3c(OC)c(OC)ccc3[nH]2)c1`, “inactive”; to `O=C(Cc1cccs1)Nc1cccc(-c2nc3cc4ccccc4cc3[nH]2)c1`, “inactive”. With `Cc1cc(/C=N/n2cnnc2)c(C)n1-c1ccc(OCc2ccc(F)cc2)cc1`, the compound was called inactive.

On to `O=C(O)CC(NC(=S)NCc1ccccc1)C(=O)O` (stereo not given), for which the call was inactive. The entry for `COc1ccc(/C=N/Nc2cc(C)nc3c(C)cccc23)cc1` is “inactive”; for `COC(=O)c1ccc(Nc2cc(C)nc3ccccc23)cc1` it is “inactive”.

With `O=c1c2oc3ccccc3c2ncn1Cc1ccc(Cl)cc1`, the compound was classed as inactive. Regarding `Cc1c(C(c2cccc([N+](=O)[O-])c2O)c2c(C)n(C)n(-c3ccccc3)c2=O)c(=O)n(-c2ccccc2)n1C`, the outcome was inactive.

As to `Cc1[nH]n(-c2ccccc2)c(=O)c1-c1ccc(Cl)cc1`, the compound was classed as inactive. To `COc1ccc(OC)c(NC(=O)c2ccccc2NS(=O)(=O)c2cccc3cccnc23)c1` belongs “inactive”; to `Nc1nnc(SCc2ccc3c(c2)OCO3)s1`, “inactive”; to `CCOC(=O)C(NS(=O)(=O)c1ccccc1)(C(F)(F)F)P(=O)(OCC(C)C)OCC(C)C` (stereo not given), “inactive”. To `c1ccc(-c2cc(CSc3nc4ccccc4[nH]3)on2)cc1` belongs “inactive”.

With `Cc1ccc(N=Cc2sc(O)c3ccccc23)cc1`, the compound was called inactive. On to `N=c1sccn1CC(=O)Nc1ccccc1Oc1ccccc1`, for which the result was inactive.

Consider `O=C(NCCNc1ccc([N+](=O)[O-])cc1C(F)(F)F)c1ccc(F)cc1`, for which the result was inactive.

`O=C(NCCNc1ccc([N+](=O)[O-])cc1C(F)(F)F)c1ccccc1F`: the call was inactive.

On to `O=C(NCC(=O)N(c1cccnc1)C(C(=O)NCc1ccco1)c1ccccc1)c1ccco1` (stereo not given), for which the outcome was inactive. To `COc1ccc(N2C(=O)[C@@H]3[C@H](C2=O)[C@H]2c4ccccc4C=CN2[C@@H]3C(=O)Nc2ccccc2)cc1` belongs “inactive”. To `CCCc1cc(C(=O)Cc2ccc(C(=O)OCC)o2)c(O)cc1O` belongs “inactive”. To `CCOc1ccccc1NS(=O)(=O)c1ccc(Br)s1` belongs “inactive”. Take `O=C(Oc1ccc(N(Cc2cccs2)C2=NS(=O)(=O)c3ccccc32)cc1)c1ccc(Cl)cc1`: the outcome was inactive. The entry for `COc1ccc2c(c1)CC/C(=C\Nc1ccc3c(c1)OCO3)C2=O` is “inactive”; for `CCN(CC)CCNC(=O)c1cn(CC)c2cc(N3CCN(C(=O)c4ccco4)CC3)c(F)cc2c1=O` it is “inactive”. To `CN(C)CCNC(=O)c1ccc(COCC(F)(F)F)cc1` belongs “inactive”. `COC(=O)COc1ccc(S(=O)(=O)Nc2ccccc2SC)cc1`: the call was inactive. The entry for `Cc1cc(CNC(=O)Nc2ccc3c(c2)OCO3)nn1C` is “inactive”.

Consider `Oc1ccc(Nc2nc(-c3cccs3)cs2)cc1`, for which the compound was classed as inactive.

On to `O=C(NCc1cn2ccsc2n1)Nc1ccc(Cl)cc1`, for which the compound was classed as inactive. With `CC(C)c1ccc(NC(=O)N(CCc2nc3ccccc3[nH]2)C2CCCC2)cc1`, the compound was classed as inactive.

On to `O=C1C2C3c4ccccc4C(c4ccccc43)C2C(=O)N1c1cccc2cccnc12` (stereo not given), for which the call was inactive. To `Brc1ccc2cccnc2c1` belongs “inactive”. With `C/C(=N/Nc1nc(-c2ccccc2)cc(-c2ccc(F)cc2)n1)c1cccc(N)c1`, the call was inactive. Consider `CC(=O)Nc1c(C#N)c(C(C)(C)C)cn1C`, for which the compound was classed as inactive. The entry for `CCOc1cc(C2C(C(=O)OC)=C(C)N=C3SCCC(=O)N32)ccc1OC(C)=O` (stereo not given) is “inactive”; for `O=C(NCc1ccc2c(c1)OCO2)c1ccc(-n2cnnn2)cc1` it is “inactive”. The entry for `CCCN1C(=O)SC(CC(=O)Nc2ccc(Br)cc2)C1=O` (stereo not given) is “inactive”; for `CCn1c(C)cc(=S)c2ccccc21` it is “inactive”.

Turning to `O=C(NCCCN1CCCC1=O)c1ccc(Cl)c(NS(=O)(=O)c2ccc(F)cc2)c1`, the result was inactive. To `CC1CCCCN1Cc1cnc(Cl)s1` (stereo not given) belongs “inactive”. The entry for `Oc1ccc(Br)cc1-c1ccn[nH]1` is “inactive”. For `Cc1ccc(N(CC(=O)Nc2cccc(C)c2)S(=O)(=O)c2cccc3nonc23)cc1`, the outcome was inactive. With `Cc1ncc(C23CC4CC(CC(C4)C2)C3)[nH]1`, the compound was called inactive.

`O=C1C2=C(NC(=S)NC2c2ccc(Cl)cc2)NC(c2ccc(Cl)cc2)N1c1ccc(Cl)cc1` (stereo not given): the call was inactive. In the case of `Cc1ccc(C=Nc2ccccc2C(N)=O)cc1`, the outcome was inactive.

In the case of `CC(C)CCn1c(SCC(=O)N2CC(=O)Nc3ccccc32)nc2scc(-c3cccs3)c2c1=O`, the call was inactive.

For the compound `C=CCNc1ncnc2ccc(Br)cc12`, the compound was classed as inactive.

`c1coc(CNc2ncnc3ccccc23)c1`: the compound was classed as inactive. The entry for `CCOC(=O)N1CCN(S(=O)(=O)c2ccc(C(=O)NNc3nc4cc(C)cc(C)c4s3)cc2)CC1` is “inactive”; for `c1ccc(CN2CCN(c3nc(-c4ccccc4)nc(-n4ccnc4)n3)CC2)cc1` it is “inactive”. Regarding `CCCOC(=O)Oc1ccc2c(=O)c(Oc3cc(C)cc(C)c3)coc2c1`, the call was inactive. The entry for `Cc1ccccc1NC(=S)NC1CCN(Cc2ccccc2)CC1` is “inactive”. To `OC1(c2ccc3ccccc3c2)CCN(Cc2ccccc2)C1` (stereo not given) belongs “inactive”; to `O=C1c2cccc(OCC(=O)N3N=C(c4cccs4)CC3c3ccc(F)cc3)c2CCN1Cc1cccnc1` (stereo not given), “inactive”; to `COc1ccc(O)c(/C=c2/sc3nc4cc(C)c(C)cc4n3c2=O)c1`, “inactive”. As to `Cc1ccc2c(CN3CCC(C)CC3)cc(=O)oc2c1`, the compound was called inactive. The entry for `O=C(Cn1cnc2ccccc2c1=O)NCc1ccco1` is “inactive”.

With `CCn1nc(C(=O)OC(C(=O)c2c[nH]c3ccccc23)c2ccccc2)c2ccccc2c1=O` (stereo not given), the compound was called inactive. Turning to `Cc1ccc(C)c(C(=O)NCc2ccncc2)c1`, the compound was classed as inactive. On to `CCOC(=O)c1ccc(N2CCN(c3ccc(F)cc3)CC2)c(NC(=O)Nc2cccc(OC)c2)c1`, for which the outcome was inactive. The entry for `CCN(CC)CCN(Cc1cc2cc3c(cc2[nH]c1=O)OCCO3)C(=O)NC1CCCCC1` is “inactive”; for `N#Cc1c(-c2ccccc2)ccn(Cc2cccc(Cl)c2)c1=O` it is “inactive”.

As to `CSc1nnc(NC(=O)CCc2ccccc2)s1`, the call was inactive. The entry for `O=C(CSc1nc(Nc2ccccc2)nc(N2CCOCC2)n1)Nc1ccc([N+](=O)[O-])cc1` is “inactive”; for `O=C(Nc1cc(C(F)(F)F)ccc1Cl)C(NCc1ccccc1)c1ccccc1` (stereo not given) it is “inactive”; for `O=C(NNc1nc(-c2ccccc2)cs1)c1ccccc1` it is “inactive”.

With `O=C(NC1CCCC1)c1ccc(Cl)s1`, the call was inactive. The entry for `COc1ccc(C2=Nc3cccc4cccc(c34)N2)cc1` is “inactive”; for `CCN(CC)S(=O)(=O)c1ccc(C(=O)N2CCN=C2SCc2cccnc2)cc1` it is “inactive”. In the case of `Cc1cc(C)n2c(SCC(=O)NCc3ccco3)nnc2n1`, the compound was classed as inactive. To `Cc1ccc2nc(-c3ccc(Br)o3)oc(=O)c2c1` belongs “inactive”; to `NC1=NC(=Nc2ccc(Br)cc2)c2ccccc21`, “inactive”. On to `Cn1cnnc1SCC(=O)Nc1cccc(C(=O)O)c1`, for which the result was inactive. For the compound `COc1ccc2nc(-c3ccccc3)cc(OC)c2c1`, the outcome was inactive. To `Nc1c(C(=O)Nc2ccc(F)cc2)sc2nc(-c3ccco3)ccc12` belongs “inactive”. For the compound `Cc1cccc(-n2c(N)cc(=O)[nH]c2=S)c1`, the result was inactive. To `COc1ccc(OCCSc2nnc(-c3ccc(OC)cc3)n2N)cc1` belongs “inactive”; to `CCOC(=O)N1CCN(S(=O)(=O)c2ccc(C(=O)NNc3nc4c(C)cc(C)cc4s3)cc2)CC1`, “inactive”. Regarding `c1ccc2c(c1)CCN(c1ncnc3c1[nH]c1ccccc13)C2`, the result was inactive. To `O=C(Nc1ccc(S(=O)(=O)N2CCCC2)cc1)c1ccc(CN2CCc3ccccc3C2)cc1` belongs “inactive”. To `Oc1ccc(NCc2ccccc2OCc2ccccc2F)cc1` belongs “inactive”. The entry for `O=C(C(=O)N1CCc2ccccc2C1)N1CCc2ccccc2C1` is “inactive”; for `NC(=O)N1OCC2COc3ccc4ccccc4c3C21` (stereo not given) it is “inactive”. Regarding `Cc1ccc(NC(=O)COC(=O)C2(c3ccc(Cl)cc3)CCCC2)cc1`, the call was inactive. For `COc1ccc(/C=C(\NC(=O)/C=C/c2ccco2)C(=O)NCCc2nc3ccccc3[nH]2)cc1`, the outcome was inactive. Turning to `C=CCOc1ccccc1CNCCCN1CCOCC1`, the outcome was inactive. The entry for `FC(F)(F)C1=CC(c2ccc(Br)cc2)=NCCN1` is “inactive”.

Consider `CCCCC(=O)NCCNC(=O)c1cc(OCC(F)(F)F)ccc1OCC(F)(F)F`, for which the compound was classed as inactive. To `CCOc1ccc2c(c1)nc(SCC(=O)c1ccc(Br)s1)n2C` belongs “inactive”.
